From PubChem BioAssay AID1159580 (chemical genetic matrix, 2015)
“And” between values parts separate entries of the source, which are not always exact repeats. Equal entries are not always repeated. In all, about 5,500 compounds went through this assay and about 2,000 (36%) were called active. Roughly 18% stayed inconclusive and do not appear here. Cut-off read from the data, not from the text of the source: active = normalized growth mostly below about 0.91 (no sharp cut-off); inconclusive = no clear call, values can overlap the other calls; inactive = mostly above about 0.92. Some of the results follow.

Test: chemical genetic growth profiling, strain panel (AID 1159580);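 note: tested at 20 µM; growth read once vehicle control cultures reached saturation at 30 °C; 1 = growth at the plate median or of vehicle wells; lower values mean less growth of the strain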
Details: S. cerevisiae deletion strains, growth OD

Measured: normalized growth

Cc1cccc(CN2CCN(C(c3ccccc3)c3ccc(Cl)cc3)CC2)c1 (stereo not drawn)
0.393 (active) and 0.952 (inactive): locus YHR030C, strain SLT2, stronger effect = lower value
0.203 (active) and 0.96 (inactive): locus YJL095W, strain BCK1, stronger effect = lower value
inactive: locus YBR229C, strain ROT2, stronger effect = lower value 0.979 | locus YCL029C, strain bik1, stronger effect = lower value 0.961 | locus YCR088W, strain abp1, stronger effect = lower value 0.951 | locus YDL005C, strain med2, stronger effect = lower value 0.999 | locus YDL185W, strain tfp1, stronger effect = lower value 0.99 | locus YDR001C, strain nth1, stronger effect = lower value 0.978 | locus YDR101C, strain arx1, stronger effect = lower value 0.935 | locus YDR137W, strain rgp1, stronger effect = lower value 1.05 | locus YDR159W, strain sac3, stronger effect = lower value 0.925 | locus YDR334W, strain swr1, stronger effect = lower value 0.903 | locus YDR335W, strain msn5, stronger effect = lower value 0.976 | locus YDR392W, strain spt3, stronger effect = lower value 0.875 | locus YEL061C, strain CIN8 (second series), stronger effect = lower value 0.978 | locus YEL061C, strain CIN8, stronger effect = lower value 0.968 | locus YER110C, stronger effect = lower value 0.99 | locus YER111C, strain swi4, stronger effect = lower value 0.96 | locus YER167W, strain BCK2, stronger effect = lower value 0.971 | locus YGL078C, strain dbp3, stronger effect = lower value 0.987 | locus YGL167C, strain pmr1, stronger effect = lower value 0.983 | locus YGL173C, strain kem1, stronger effect = lower value 0.94 | locus YGL227W, strain vid30, stronger effect = lower value 0.963 | locus YGL240W, strain doc1, stronger effect = lower value 0.951 | locus YHR079C, strain IRE1 (second series), stronger effect = lower value 0.942 | locus YHR079C, strain IRE1, stronger effect = lower value 0.934 | locus YHR094C, strain hxt1, stronger effect = lower value 0.986 | locus YIL073C, strain SPO22, stronger effect = lower value 0.951 | locus YIL125W, strain kgd1, stronger effect = lower value 0.993 | locus YIR030C, strain dcg1, stronger effect = lower value 0.979 | locus YJL115W, strain asf1, stronger effect = lower value 0.927 | locus YJL134W, strain LCB3, stronger effect = lower value 0.989 | locus YJL154C, strain vps35, stronger effect = lower value 0.995 | locus YJL168C, strain set2, stronger effect = lower value 0.987 | locus YJR043C, strain POL32, stronger effect = lower value 0.903 | locus YJR066W, strain TOR1, stronger effect = lower value 0.926
active: locus YAL021C, strain ccr4, stronger effect = lower value 0.543 | locus YAL026C, strain drs2, stronger effect = lower value 0.59 | locus YAL030W, strain snc1, stronger effect = lower value 0.861 | locus YBL061C, strain skt5, stronger effect = lower value 0.771 | locus YBR009C, strain hhf1, stronger effect = lower value 0.58 | locus YBR021W, strain FUR4, stronger effect = lower value 0.645 | locus YBR023C, strain chs3, stronger effect = lower value 0.701 | locus YBR171W, strain sec66, stronger effect = lower value 0.879 | locus YBR231C, strain swc5, stronger effect = lower value 0.636 | locus YBR279W, strain paf1, stronger effect = lower value 0.777 | locus YCL011C, strain gbp2, stronger effect = lower value 0.633 | locus YCL016C, strain dcc1, stronger effect = lower value 0.723 | locus YCL061C, strain MRC1, stronger effect = lower value 0.902 | locus YCL069W, strain vba3, stronger effect = lower value 0.848 | locus YDL035C, strain GPR1, stronger effect = lower value 0.815 | locus YDL040C, strain nat1, stronger effect = lower value 0.922 | locus YDL074C, strain BRE1, stronger effect = lower value 0.498 | locus YDL101C, strain DUN1, stronger effect = lower value 0.887 | locus YDL134C, strain PPH21, stronger effect = lower value 0.806 | locus YDL192W, strain arf1, stronger effect = lower value 0.772 | locus YDR069C, strain doa4, stronger effect = lower value 0.787 | locus YDR162C, strain NBP2, stronger effect = lower value 0.737 | locus YDR195W, strain ref2 1.52 [resistant] | locus YDR297W, strain sur2, stronger effect = lower value 0.885 | locus YDR318W, strain mcm21, stronger effect = lower value 0.828 | locus YDR388W, stronger effect = lower value 0.648 | locus YDR502C, strain sam2, stronger effect = lower value 0.85 | locus YEL003W, strain gim4, stronger effect = lower value 0.793 | locus YEL037C, strain rad23, stronger effect = lower value 0.856 | locus YER015W, strain faa2, stronger effect = lower value 0.561 | locus YER016W, strain bim1, stronger effect = lower value 0.906 | locus YER155C, strain BEM2 (second series), stronger effect = lower value 0.759 | locus YER155C, strain BEM2, stronger effect = lower value 0.862 | locus YFR010W, strain ubp6, stronger effect = lower value 0.699 | locus YGL086W, strain mad1, stronger effect = lower value 0.832 | locus YGL248W, strain PDE1, stronger effect = lower value 0.769 | locus YGL253W, strain hxk2, stronger effect = lower value 0.77 | locus YGR135W, strain pre9, stronger effect = lower value 0.758 | locus YGR252W, strain gcn5, stronger effect = lower value 0.471 | locus YHR013C, strain ard1, stronger effect = lower value 0.54 | locus YHR027C, strain rpn1, stronger effect = lower value 0.68 | locus YHR129C, strain ARP1, stronger effect = lower value 0.842 | locus YHR142W, strain chs7, stronger effect = lower value 0.734 | locus YHR200W, strain rpn10, stronger effect = lower value 0.904 | locus YIL066C, strain RNR3, stronger effect = lower value 0.821 | locus YJL092W, strain hpr5, stronger effect = lower value 0.817 | locus YJL095W, strain BCK1 (second series), stronger effect = lower value 0.332 | locus YJL129C, strain trk1, stronger effect = lower value 0.61 | locus YJL164C, strain tpk1, stronger effect = lower value 0.622 | locus YJL166W, strain qcr8, stronger effect = lower value 0.735 | locus YJL187C, strain SWE1 (second series), stronger effect = lower value 0.731 | locus YJL187C, strain SWE1, stronger effect = lower value 0.878
